Source: PubChem
Many of the other results were omitted from the sample, so hits are more common in it than they were.
Dicer inh: human Dicer pre-microRNA cleavage inhibition; Q9UPY3; cat-ELCCA pre-miR-21 Dicer processing, chemiluminescence; hits give high values; z-score at 25 µM; 47,000 compounds, 6% hits; AID 1347074; in the data active = z-score above about 3, passing the limit was not always enough;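 note: plate controls were vehicle for no effect and no enzyme for full effect; higher signal means more uncleaved substrate so more Dicer inhibition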
Active calls of the source: *.

SMILES	Dicer inh
CC(C)=NNC(=S)Nc1ccc(C)cc1C	1.18
O=C(Cn1nc(-c2ccccc2)c2ccccc2c1=O)c1ccc(Br)cc1	-0.09
Cc1ccc(/C(O)=C2\C(=O)C(=O)N(CCCn3ccnc3)C2c2ccncc2)cc1 (centres undefined)	-3.08
COc1ccc(-c2ccc(-c3noc(-c4cccc(OC)c4)n3)c(OC)n2)cc1	-0.9
CCOC(=O)C1CC(=O)C(C(=O)OCC)CC1=O (centres undefined)	-0.45
CCOC(=O)C1CCN(c2nc(OC)nc(OC)n2)CC1	-0.28
CCC1(c2cccc(OC(=O)Nc3ccc(OC(F)(F)F)cc3)c2)CCCCN(C)C1=O (centres undefined)	3.82*
CC(C)=NNC(=S)Nc1ccc(Cl)cc1	5.98*
O=c1c(Cc2ccccc2)c(O)c2ccccc2n1-c1ccccc1	4.03*
CN(C)/C=C(\Sc1ccc(Cl)cc1)C(=O)c1ccc(Cl)cc1	-0.53
CCOC(=O)c1[nH]c(C)c(CC)c1C	4.26*
COc1ccc(C2Nc3ccccc3NC3=C2C(=O)CC(c2ccccc2)C3)c(OC)c1 (centres undefined)	1.71
O=C1/C(=C\c2ccccc2)N=C(c2ccccc2)N1c1ccccc1	-0.09
O=C(CCc1nc(-c2ccc(Cl)cc2)no1)NNC(=S)NCc1ccccc1	-0.64
CN1C(=O)C2(/C(=C(/O)c3ccc(Cl)cc3)C(=O)C(=O)N2CCN2CCOCC2)c2ccccc21 (centres undefined)	-0.98
O=C(N/N=C/c1ccc([N+](=O)[O-])cc1)c1ccccc1C1=NCCCN1	0.91
Cc1cc(C)c2c(=O)c(/C=C3/SC(=S)N(c4cccc(Cl)c4)C3=O)coc2c1	-1.77
CC(C)c1c(O)nc(SCCN2CCOCC2)[nH]c1=O	-0.1
CCCN(C)S(=O)(=O)c1cccc2c(N)cccc12	-1.17
CCn1c2c(c(=O)[nH]c1=O)C(c1cccc(Cl)c1)C1=C(N2)c2ccccc2C1=O (centres undefined)	-0.43
CCCCOc1ccc(C2c3c(oc4ccccc4c3=O)C(=O)N2c2nncs2)cc1OCC (centres undefined)	-0.3
COc1cc(C2c3c(oc4ccc(Cl)cc4c3=O)C(=O)N2Cc2ccccc2)ccc1O (centres undefined)	1.53
Cc1c(S(=O)(=O)Nc2ccc(Cl)c(Cl)c2)sc2ccc(Cl)cc12	1.87
Cc1[nH][nH]c(=O)c1C(c1cccc(O)c1)c1c(C)[nH][nH]c1=O	-6.05
COc1ccccc1-c1coc2cc(OC(=O)c3cncc(Br)c3)ccc2c1=O	1.35
SMILES	Dicer inh
Cc1nc(SCc2ccccc2)c(C#N)c(C)c1C	-4.92
Cc1ccc(C(=O)c2sc3nc(C)cc(-c4cccs4)c3c2N)cc1	-0.51
Cc1cccc2c1N(C(=S)Nc1ccccc1Cl)CCC2	1.61
Cc1nn(-c2ccccc2)c(C)c1-c1ccccc1O	0.59
Cn1ccnc1SCC(=O)c1ccc(Cl)cc1	0.03
O=S(=O)(c1ccc(NC(=S)N/N=C/c2ccccn2)cc1)N1CCCCC1	4.25*
COc1cc(OC)cc(C(=O)Nc2nc3c(s2)Cc2cc(OC)ccc2-3)c1	-0.47
COC(=O)c1ccc(C2Oc3nc(SC)nnc3-c3ccccc3N2C(C)=O)cc1 (centres undefined)	0.82
CC(=O)Oc1cc2c(C(=O)NC3CCS(=O)(=O)C3)c(C)oc2c2ccccc12 (centres undefined)	-7.3
O=c1[nH][nH]c(=O)n1CCCc1cc2cccc3ccc4cccc1c4c32	3.66*
COc1ccccc1C1SCCN1S(=O)(=O)c1ccc(Cl)cc1 (centres undefined)	1.2
CN1c2ccsc2C(=O)/C(=C\N=S(C)(=O)c2ccc(Cl)cc2)S1(=O)=O (centres undefined)	0.98
COc1ccc(Cl)cc1/C=C1\N=C(SC)SC1=O	0.96
Cc1nc(/N=C(\N)NC(=O)Nc2ccc(Cl)cc2)sc1Br	-1.36
Cc1nn2c(-c3ccc4c(c3)OCO4)ccnc2c1-c1ccccc1	-0.31
CCOC(=O)c1nnn(-c2nonc2N)c1-c1cccc2ccccc12	3.99*
Cc1ccc2c(c1)-c1cc(C)nn1C(c1ccc(N(C)C)cc1)N2 (centres undefined)	6.8*
CCOC(=O)C1CCN(C(=O)N2c3ccccc3Sc3ccccc32)CC1	4.83*
